Assay results: PubChem BioAssay (Tox21)
Results filed as inconclusive are left out. Where a call stands in place of a potency, no number is given. Some structures have more than one record in an assay (separate samples or runs), and their calls can disagree. Activity calls are given as the source filed them. Unless noted, calls come from the whole dose curve; as a rule, active = well fitted curve in the direction sought with a large enough effect in the repeat runs; inconclusive = weak or mixed curves; inactive = no such curve, though single readings can be large; an effect the other way counts as inactive or inconclusive.

Key:
[1] = qHTS RealTime-Glo MT Cell Viability Assay in HEK293 cells - 24 hour (AID 1224886); note: nearly all actives have a fitted effect of over 50% in size; note: potency is the fitted concentration of half-maximal effect
In short: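 Homogeneous bioluminescent viability format in HEK293 cells (600 cells/well). Following 5 h at 37 C/5% CO2, 23 nL compound was pintooled; the signal was measured repeatedly during 40 h incubation.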

[2] = qHTS RealTime-Glo MT Cell Viability Assay in HEK293 cells - 8 hour (AID 1224887); note: top concentration of the series differs between compounds; nearly all actives have a fitted effect of over 50% in size
In short: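 HEK293 cells mixed with RealTime-Glo reagents (NanoLuc plus cell-permeant prosubstrate) at 600 cells/well, preincubated 5 h at 37 C/5% CO2, then given 23 nL compound in DMSO. Nonlytic luminescence from viable cells was read at 0, 8, 16, 24, 32 and 40 h.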

[3] = A CellTox Green Cytotoxicity Assay to monitor cytotoxicity in HEK293 cells - 16 hour (AID 1224888); note: nearly all actives have a fitted effect of over 35% in size
In short: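 HEK293 cells premixed with CellTox Green dye were seeded at 600 cells/well and left 5 h at 37 C/5% CO2 before pin transfer of 23 nL compound in DMSO. Fluorescence from dye bound to dead-cell DNA was read during 40 h treatment.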

[4] = A CellTox Green Cytotoxicity Assay to monitor cytotoxicity in HepG2 cells - 8 hour (AID 1224890); note: nearly all actives have a fitted effect of over 45% in size
In short: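 HepG2 cells were seeded together with the CellTox Green dye at 600 cells/well, left 5 h at 37 C/5% CO2, then given compounds in DMSO. Fluorescence from dye bound to dead-cell DNA was read repeatedly over 40 h of treatment at 37 C.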

[5] = qHTS assay to identify small molecule antagonists of the estrogen receptor alpha (ER-alpha) signaling pathway using the BG1 cell line in the presence of 0.1 nM 17-beta-estradiol - cell viability counter screen (AID 1259241); note: nearly all actives have a fitted effect of over 40% in size
In short: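 Estradiol-stimulated (0.1 nM) VM7Luc4E2 cells exposed to compounds 22 hr; viability measured by fluorescence of cleaved CellTiter-Fluor substrate after 30 min.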

[6] = qHTS assay to identify small molecule antagonists of the androgen receptor (AR) signaling pathway using the MDA cell line in the presence of 0.5 nM R1881 - cell viability counter screen (AID 1259242); note: nearly all actives have a fitted effect of over 45% in size
In short: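 MDA-kb2 cells (human breast carcinoma, stably carrying MMTV-luciferase reporter) were exposed to compounds with 0.5 nM R1881 (final) for 16 hr at 37C, 0% CO2; viability then read as live-cell protease fluorescence (CellTiter-Fluor, 30 min) in the same wells.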

[7] = qHTS assay to identify small molecule HDAC inhibitors (AID 1259364); note: top concentration of the series differs between compounds; nearly all actives have a fitted effect of over 45% in size
In short: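 Wild-type HCT-116 cells were plated overnight, exposed to compounds for 2 h at 37 °C, then given HDAC-Glo class I/II luminogenic reagent for 30 min at room temperature before luminescence was read.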

[8] = qHTS assay to identify small molecule HDAC inhibitors - cell viability counter screen (AID 1259365); note: series mostly up to about 92 µM; nearly all actives have a fitted effect of over 50% in size
In short: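 After overnight seeding at 1,500 cells per well, wild-type HCT-116 cultures took up compounds in DMSO for 2hr at 37 C. Viable cell content came from luminescence with CellTiter-Glo.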

[9] = qHTS assay to identify small molecule agonists of the sonic hedgehog signaling (Shh) pathway - cell viability counter screen (AID 1259366); note: nearly all actives have a fitted effect of over 50% in size; note: potency is the fitted concentration of half-maximal effect
In short: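 Same-well cytotoxicity read. Gli1-Luc reporter 3T3 cells; compounds 24hr, 37C/5% CO2; CellTiter-Fluor fluorescence.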

[10] = qHTS assay to identify small molecule antagonists of the sonic hedgehog signaling (Shh) pathway - cell viability counter screen (AID 1259367); note: nearly all actives have a fitted effect of over 55% in size; note: potency is the fitted concentration of half-maximal effect
In short: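 NIH/3T3-derived Gli1-Luc reporter cells, 2,000/well, plated 4 hr before compound addition, then stimulated with conditioned medium for 24 hr at 37C. Viability measured in the same wells by CellTiter-Fluor fluorescence, reagent added at 23 hr for 1 hr.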

[11] = qHTS assay to identify small molecule agonists of the sonic hedgehog signaling (Shh) pathway (AID 1259368; calls by dose curve; note: series mostly up to about 92 µM; nearly all actives have a fitted effect of over 15% in size)
In short: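 NIH/3T3-derived 3T3Gli1-Luc cells carrying a stably integrated Gli1 response element–firefly luciferase reporter were plated, left 4 hr at 37 C, then given compounds in DMSO for 24 hr. Luminescence was read 30 min after adding luciferase reagent.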

[12] = qHTS assay to identify small molecule antagonists of the sonic hedgehog signaling (Shh) pathway (AID 1259369; calls by dose curve; note: nearly all actives have a fitted effect of over 45% in size; note: potency is the fitted concentration of half-maximal effect)
In short: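 NIH/3T3-derived 3T3Gli1-Luc cells with stably integrated Gli1-Luc reporter were preincubated 4hr at 37 C, then given compounds in DMSO plus Shh conditioned medium and incubated 24hr. Firefly luciferase luminescence read after 30min reagent at room temperature.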

[13] = qHTS assay to identify small molecule agonists of the androgen receptor (AR) signaling pathway in the presence of an antagonist - cell viability counter screen (AID 1259379); note: series mostly up to about 92 µM; nearly all actives have a fitted effect of over 25% in size
In short: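 MDA-kb2 human breast carcinoma cells (stable MMTV-luciferase, AR/GR responsive) were seeded 3,000 cells/well, pre-incubated 5 hr at 37C without CO2, then given 3.0uM nilutamide and compounds at 15 concentrations for 16 hr. Viability was read by CellTiter-Fluor fluorescence.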

[14] = qHTS assay to identify small molecule agonists of the estrogen receptor beta (ER-beta) signaling pathway - cell viability counter screen (AID 1259380); note: nearly all actives have a fitted effect of over 30% in size
In short: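 ER-beta-UAS-bla HEK293T cells in medium with 2% charcoal-stripped FBS were preincubated 6 hr at 37C, dosed with compound in DMSO for 16 hr, then after the bla read, CellTiter-Glo was added for 30 min at room temperature; luminescence recorded.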

[15] = target: Estrogen receptor (Homo sapiens) (UniProt P03372); assay: qHTS assay to identify small molecule antagonists of the estrogen receptor alpha (ER-alpha) signaling pathway using the BG1 cell line in the presence of 0.1 nM 17-beta-estradiol (AID 1259244); note: nearly all actives have a fitted effect of over 50% in size
In short: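 VM7Luc4E2 cells (endogenous full-length ER-alpha, stable 4xERE-luciferase) were grown 5 days in phenol red-free medium with charcoal-stripped FBS, then exposed 22 h at 37C to compounds plus 0.1 nM (final) 17beta-estradiol; ONE-Glo luminescence read-out.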

[16] = target: Estrogen receptor beta (Homo sapiens) (UniProt Q92731); assay: qHTS assay to identify small molecule agonists of the estrogen receptor beta (ER-beta) signaling pathway (AID 1259377; active = well fitted activation curve with a large enough effect in the signal ratio in the repeat runs, not every such curve was filed as active; the % refers to the signal ratio)
In short: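 Read-out: beta-lactamase FRET fluorescence. Cell line: ER-beta-UAS-bla HEK293T in 2% charcoal-stripped FBS. Exposure: 16 hr at 37C. Substrate step: 2 h at room temperature.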

[17] = target: Estrogen receptor beta (Homo sapiens) (UniProt Q92731); assay: qHTS assay to identify small molecule antagonists of the estrogen receptor beta (ER-beta) signaling pathway (AID 1259378; active = well fitted inhibition curve with a large enough effect in the signal ratio in the repeat runs, not every such curve was filed as active; the % refers to the signal ratio; note: potency is the fitted concentration of half-maximal effect)
In short: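 ER-beta-UAS-bla HEK293T cells in 2% charcoal-stripped FBS medium treated with compound plus 1nM final 17-beta-estradiol for 16 hr at 37C. Beta-lactamase reporter read by FRET substrate fluorescence after 2 hours at room temperature.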

[18] = qHTS RealTime-Glo MT Cell Viability Assay in HepG2 cells - 0 hour (AID 1224889); note: nearly all actives have a fitted effect of over 50% in size
In short: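 Cell number in HepG2 cultures estimated from NanoLuc luminescence generated by metabolic reduction of a prosubstrate by living cells. The homogeneous, nonlytic format allowed repeated reads at 0, 8, 16, 24, 32 and 40 h of compound exposure.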

[19] = qHTS assay to identify small molecule phospholipidosis (PLD) inducers (AID 1259344; active = well fitted curve in the direction sought with a large enough effect; an effect the other way counts as inactive or inconclusive)
In short: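 HepG2 cells, 900/well, treated with compound plus LipidTOX Red for 24 h at 37 C; amiodarone positive and DMSO negative controls. Fixed with paraformaldehyde/Hoechst, then high-content imaging scored LipidTOX pit count and integrated intensity per well and per cell.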

Estrogen receptor (Homo sapiens), sequence (P03372 whole entry, looked up): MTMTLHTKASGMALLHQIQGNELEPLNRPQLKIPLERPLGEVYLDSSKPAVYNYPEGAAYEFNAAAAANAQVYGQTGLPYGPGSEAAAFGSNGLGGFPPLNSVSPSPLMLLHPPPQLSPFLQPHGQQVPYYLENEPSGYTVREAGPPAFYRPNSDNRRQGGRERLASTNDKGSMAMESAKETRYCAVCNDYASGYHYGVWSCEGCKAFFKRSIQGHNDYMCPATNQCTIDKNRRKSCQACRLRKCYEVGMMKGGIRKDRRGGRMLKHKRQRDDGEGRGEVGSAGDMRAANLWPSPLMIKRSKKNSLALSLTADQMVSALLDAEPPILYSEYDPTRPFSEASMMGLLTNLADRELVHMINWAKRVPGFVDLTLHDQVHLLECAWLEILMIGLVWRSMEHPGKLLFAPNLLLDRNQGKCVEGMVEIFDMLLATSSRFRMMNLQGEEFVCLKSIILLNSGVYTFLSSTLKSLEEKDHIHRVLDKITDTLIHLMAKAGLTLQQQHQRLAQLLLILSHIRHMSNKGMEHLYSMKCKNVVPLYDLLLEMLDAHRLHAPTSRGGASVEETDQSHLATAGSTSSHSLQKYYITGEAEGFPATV
Estrogen receptor beta (Homo sapiens), sequence (Q92731 whole entry, looked up): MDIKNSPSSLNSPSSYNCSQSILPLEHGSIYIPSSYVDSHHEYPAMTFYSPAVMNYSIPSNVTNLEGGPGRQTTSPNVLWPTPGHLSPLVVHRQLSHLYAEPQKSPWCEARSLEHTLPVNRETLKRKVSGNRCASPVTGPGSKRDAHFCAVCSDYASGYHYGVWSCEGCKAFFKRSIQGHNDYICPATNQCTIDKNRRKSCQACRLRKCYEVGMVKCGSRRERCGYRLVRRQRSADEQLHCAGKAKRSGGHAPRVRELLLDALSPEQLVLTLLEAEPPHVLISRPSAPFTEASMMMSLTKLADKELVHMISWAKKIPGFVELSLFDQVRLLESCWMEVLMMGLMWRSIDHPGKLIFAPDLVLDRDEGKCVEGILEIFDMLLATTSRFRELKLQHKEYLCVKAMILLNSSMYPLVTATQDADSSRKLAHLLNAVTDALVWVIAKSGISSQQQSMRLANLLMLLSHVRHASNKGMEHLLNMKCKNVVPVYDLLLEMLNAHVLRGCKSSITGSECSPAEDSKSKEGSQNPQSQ

Row | SMILES | Potency [1] | Potency [2] | outcome [3] | Potency [4] | Potency [5] | outcome [6] | Potency [7] | outcome [8] | Potency [9] | Potency [10] | outcome [11] | Potency [12] | Potency [13] | Potency [14] | Potency [15] | Potency [16] | Potency [17] | Potency [18] | outcome [19]
1 | CCCCCCCCCCCCOCCO | inactive | inactive | inactive | inactive | inactive | inactive | inactive | inactive | inactive | 48.6 µM (active) and inactive | inactive | 27.3 µM (active) and inactive | inactive | inactive | – | – | – | – | –
2 | COc1ccc(NC(C)=O)cc1N | inactive | inactive | inactive | inactive | inactive | inactive | inactive | inactive | inactive | inactive | inactive | inactive | inactive | inactive | inactive | inactive | inactive | – | –
3 | COc1cc(Cc2cnc(N)nc2N)cc(OC)c1OC | inactive | inactive | inactive | inactive | inactive | inactive | inactive | inactive | inactive | inactive | inactive | inactive | inactive | inactive | inactive | inactive | inactive | inactive | inactive
4 | CC(=O)CC(=O)Nc1ccccc1C | inactive | inactive | inactive | inactive | inactive | inactive | inactive | inactive | inactive | inactive | – | inactive | inactive | inactive | inactive | inactive | inactive | inactive | –
5 | CCC(O)OC(O)CC (centres undefined) | inactive | inactive | inactive | inactive | inactive | inactive | inactive | inactive | inactive | inactive | – | inactive | inactive | inactive | inactive | – | – | inactive | –
6 | CCCCN(CCCC)CCCC | inactive | inactive | inactive | inactive | inactive | inactive | inactive | inactive | inactive | inactive | inactive | inactive | inactive | inactive | inactive | inactive | inactive | inactive | –
7 | CCN(CC)c1ccc(C(=O)c2ccccc2C(=O)O)c(O)c1 | inactive | inactive | inactive | inactive | inactive | inactive | inactive | inactive | inactive | inactive | – | inactive | inactive | – | inactive | inactive | inactive | inactive | –
8 | O=P(OC(CCl)CCl)(OC(CCl)CCl)OC(CCl)CCl | 24.4 µM (active) | – | inactive | inactive | inactive | inactive | inactive | inactive | 30.5 µM (active) | 30.5 µM (active) | – | inactive | inactive | inactive | – | inactive | 54.5 µM (active) | – | –
9 | O=C(O)c1ccc2c(c1)C(=O)OC2=O | inactive | inactive | inactive | inactive | inactive | inactive | inactive | inactive | inactive | inactive | – | inactive | inactive | inactive | inactive | inactive | inactive | – | –
10 | Cc1occc(=O)c1O | inactive | inactive | inactive | inactive | inactive | inactive | inactive | inactive | inactive | inactive | inactive | inactive | inactive | inactive | – | – | – | – | –
11 | CC1CCC(C(C)C)C(O)C1 (centres undefined) | inactive | inactive | inactive | inactive | inactive | inactive | inactive | inactive | inactive | inactive | inactive | inactive | inactive | inactive | – | inactive | inactive | inactive | –
12 | O=S(=O)(O)c1ccc2ccccc2c1 | inactive | inactive | inactive | inactive | inactive | inactive | inactive | inactive | inactive | inactive | inactive | inactive | inactive | inactive | inactive | – | – | inactive | –
13 | O=C(O)c1ccccc1C(c1ccc(O)cc1)c1ccc(O)cc1 | inactive | inactive | inactive | inactive | inactive | inactive | inactive | inactive | inactive | inactive | – | inactive | inactive | inactive | inactive | inactive | inactive | – | –
